Reference: PubChem BioAssay
Activity calls are given as the source filed them.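 Rule for the calls, unless noted: active = fluorescence slope higher than the sample average by over 3 SD (cut at about -0.22 in these data, passing the limit was not always enough); inactive = the rest.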

Experiments:
[1] = inhibitors of TNFa-induced NFkB p65 translocation, primary screen, imaging, HUVEC, MLSMR starter and 10KST1 sets (AID 438;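 active = inhibition above 20% together with a positive visual image hit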;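 note: compound added about 3h40 before a 20 min TNFalpha stimulation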;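 for inhibition: signal is the nuclear over cytoplasmic p65 intensity ratio per well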); settings: HUVEC TNFa-induced p65 nuclear translocation; cell count: measured here: nuclei count (cytotoxicity indicator), at 2.08 µM; inhibition: at 2 µM, stronger effect = higher value, 0% TNFa-plus-vehicle, 100% no-TNFa wells
[2] = inhibitors of mutant huntingtin aggregation, primary screen, imaging, exon1htt(103Q)mCFP cells, high-content imaging (AID 483;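 active = visual image review flags a hit and inhibition of aggregation exceeds 20%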;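 note: compound exposure lasted 3 days before fixation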;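 for nuclei count: percent of the per-plate median nuclei count of sample wells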); settings: exon1htt(103Q)mCFP cell line, aggregate imaging, at 2 µM; inhibition of aggregation: stronger effect = higher value; nuclei count: measured here: cell count, toxicity
[3] = inhibitors of E-selectin induction by TNFa, primary screen, imaging, HUVEC, immunofluorescence, MLSMR starter and 10KST1 sets (AID 487;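 active = visually confirmed hit in the image check and inhibition above 20%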;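 for inhibition: signal is fraction of cell area covered by stained E-selectin grains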;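 for nuclei count: 100% = median nuclei count of all wells on the same plate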); settings: HUVEC TNFalpha-induced E-selectin immunofluorescence imaging, at 2 µM; inhibition: stronger effect = higher value; nuclei count: measured here: cell number, toxicity
[4] = biological target: Voltage-gated potassium channel subunit beta-2 (Rattus norvegicus) (UniProt P62483); experiment: KvBeta enzyme negative modulators, primary screen, biochemical, NADPH fluorescence (AID 622); settings: recombinant KvBeta, 4-cyanobenzaldehyde reduction, at 10 µM, stronger effect = higher value;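 note: slope of raw intensity against log time taken from 70 to 1610 s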
Sequence of Voltage-gated potassium channel subunit beta-2 (Rattus norvegicus) (P62483 whole entry, looked up): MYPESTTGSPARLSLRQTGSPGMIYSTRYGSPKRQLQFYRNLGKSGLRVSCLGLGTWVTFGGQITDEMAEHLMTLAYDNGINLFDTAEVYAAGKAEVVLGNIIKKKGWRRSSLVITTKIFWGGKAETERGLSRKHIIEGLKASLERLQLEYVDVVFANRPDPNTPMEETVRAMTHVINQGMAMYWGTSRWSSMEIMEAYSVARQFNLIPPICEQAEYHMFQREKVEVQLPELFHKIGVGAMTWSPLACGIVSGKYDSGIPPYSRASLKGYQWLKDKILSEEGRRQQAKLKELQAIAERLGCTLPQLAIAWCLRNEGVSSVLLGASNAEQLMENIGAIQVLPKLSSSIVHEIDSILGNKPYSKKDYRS

[5] = biological target: Voltage-gated potassium channel subunit beta-2 (Rattus norvegicus) (UniProt P62483); experiment: KvBeta positive modulators, primary screen, biochemical, NADPH fluorescence (AID 623;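 active = NADPH fluorescence slope more negative than the mean of all samples by about 3 SD, 99.7% confidence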;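 note: fluorescence intensity change per second fitted from 20 to 320 s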); settings: Recombinant KvBeta, NADPH fluorescence decrease slope, 10 min; at 10 µM; stronger effect = lower value
[6] = biological target: Alpha-2C adrenergic receptor (Homo sapiens) (UniProt P18825); experiment: modulators of alpha2C/GIRK thallium flux, primary screen, cell-based, HEK293 alpha2C/GIRK1/2 (AID 624;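 active = fluorescence slope after compound addition differing from the mean of all screened samples at 99.7% confidence, in either direction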;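 note: slope of fluorescence ratio to pre-addition baseline per second over 15 to 24 s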); settings: thallium flux BTC fluorescence, at 10 µM, actives lie on both sides
Sequence of Alpha-2C adrenergic receptor (Homo sapiens) (P18825 whole entry, looked up): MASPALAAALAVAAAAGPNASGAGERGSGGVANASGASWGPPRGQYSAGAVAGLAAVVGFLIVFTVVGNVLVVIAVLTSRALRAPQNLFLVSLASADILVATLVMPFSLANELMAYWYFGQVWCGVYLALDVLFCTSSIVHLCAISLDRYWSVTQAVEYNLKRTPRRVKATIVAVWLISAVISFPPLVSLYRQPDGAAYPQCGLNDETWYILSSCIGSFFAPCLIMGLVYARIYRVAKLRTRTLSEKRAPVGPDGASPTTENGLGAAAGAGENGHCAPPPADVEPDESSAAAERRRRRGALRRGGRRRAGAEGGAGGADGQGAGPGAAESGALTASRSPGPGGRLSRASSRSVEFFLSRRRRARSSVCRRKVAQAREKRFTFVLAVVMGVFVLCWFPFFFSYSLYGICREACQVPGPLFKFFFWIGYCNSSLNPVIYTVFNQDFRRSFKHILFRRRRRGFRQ

[7] = inhibitors of Sendai virus-induced IRF3 signaling, primary screen, TLR/RLR signaling modifier project, cell-based, Sendai virus stimulus, luciferase, 10K MLSCN set (AID 602276;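 active = inhibition at or above 50% at 10 µM; inactive = inhibition below 50%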;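 note: firefly luciferase from ISG56 promoter only with Renilla not read in this screen; 0% = Sendai virus plus DMSO and 100% = medium plus DMSO without virus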); settings: HEK293 RL24 IRF3 luciferase reporter, at 10 µM, stronger effect = higher value
[8] = inhibitors of poly I:C-induced TLR3 signaling, primary screen, cell-based, poly I:C stimulus, luciferase, 10K MLSCN set (AID 602277;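 active = inhibition of the reporter signal at or above 50%; inactive = inhibition below 50%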); settings: HEK293-TLR3 RL24 IRF3 luciferase reporter, at 10 µM, stronger effect = higher value

Compound	cell count [1]	inhibition [1]	inhibition of aggregation [2]	nuclei count [2] [%]	inhibition [3]	nuclei count [3] [%]	fluorescence slope [4]	NADPH fluorescence slope [5]	slope [6]	inhibition [7]	inhibition [8]
CCC(C)(C(=O)NC1CCCC1)N(Cc1cccs1)C(=O)Cc1cccs1 (stereo unspecified)	698	-0.9% (inactive)	21% (inactive)	127	-7.8% (inactive)	112	-0.473 (inactive)	-0.000168 (inactive)	0.00631 (inactive)	14.4% (inactive)	44.6% (inactive)
O=C(c1ccc(CNc2c(N3CCCC3)c(=O)c2=O)cc1)N1CCc2ccccc2C1	535	2.3% (inactive)	-13.5% (inactive)	100	-18.6% (inactive)	108	-0.614 (inactive)	2.4e-05 (inactive)	0.00541 (inactive)	-7.92% (inactive)	4.25% (inactive)
CC1Cc2ccccc2N1Cc1cc(=O)n2ccsc2n1 (stereo unspecified)	453	-5.7% (inactive)	-2.2% (inactive)	96.8	-157% (inactive)	121	-0.581 (inactive)	-2e-05 (inactive)	0.00674 (inactive)	1.61% (inactive)	20.7% (inactive)
CC(=O)Nc1ccc(S(=O)(=O)N(C2=NCC(C)S2)c2ccccc2)cc1 (stereo unspecified)	594	5.4% (inactive)	-4.5% (inactive)	95.5	-9.1% (inactive)	109	-0.496 (inactive)	-1.6e-05 (inactive)	0.00617 (inactive)	11.6% (inactive)	11.1% (inactive)
Cn1c(=O)c2c(nc(NCc3ccco3)n2C/C=C/c2ccccc2)n(C)c1=O	256	8.8% (inactive)	6.1% (inactive)	99.5	-65.5% (inactive)	118	-0.637 (inactive)	3.3e-05 (inactive)	0.00629 (inactive)	14.8% (inactive)	18.9% (inactive)
O=C(c1ccccc1)N1CCN(CC2CC=CCC2)CC1 (stereo unspecified)	391	-9.9% (inactive)	21.1% (inactive)	91	-93.3% (inactive)	69.8	-0.304 (inactive)	2.3e-05 (inactive)	0.00325 (inactive)	6.11% (inactive)	19.5% (inactive)
CCCOc1cccc(NC(=O)c2c(-c3ccccc3)noc2C)c1	515	2% (inactive)	7.5% (inactive)	92.7	-32% (inactive)	116	-0.534 (inactive)	5.8e-06 (inactive)	0.00598 (inactive)	12.6% (inactive)	18% (inactive)
Cc1cc(=O)[nH]c(S/C=C/c2ccccc2)n1	427	-1.8% (inactive)	-8.6% (inactive)	103	1.2% (inactive)	80.7	-0.603 (inactive)	-2e-05 (inactive)	0.00593 (inactive)	-28.9% (inactive)	-89.2% (inactive)
CCOc1cc2oc(=O)c3c(c2cc1Cl)CCC3	400	-2.6% (inactive)	5.2% (inactive)	104	-24.1% (inactive)	106	-0.482 (inactive)	1.7e-05 (inactive)	0.00626 (inactive)	-5.28% (inactive)	-30.2% (inactive)
COCCn1c(CN(Cc2ccccc2)Cc2ccccc2)nc2c1c(=O)n(C)c(=O)n2C	633	-19% (inactive)	-10.5% (inactive)	100	-48.5% (inactive)	115	-0.56 (inactive)	6.1e-06 (inactive)	0.00386 (inactive)	18.4% (inactive)	23.3% (inactive)
O=C(NCc1ccccc1)C1CCN(S(=O)(=O)c2cccc3cccnc23)CC1	823	-3% (inactive)	19% (inactive)	65.6	-37.7% (inactive)	111	-0.57 (inactive)	1.3e-05 (inactive)	0.00702 (inactive)	-3.36% (inactive)	33.1% (inactive)
Cc1ccc(S(=O)(=O)N2CCCC(c3nnc4n3-c3ccccc3SC4)C2)cc1 (stereo unspecified)	431	3.4% (inactive)	4.2% (inactive)	95.7	-34% (inactive)	103	-0.67 (inactive)	-3.6e-05 (inactive)	0.00342 (inactive)	16.2% (inactive)	19.1% (inactive)
COc1ccc(C2(C(=O)Nc3c(C)n(C)n(-c4ccccc4)c3=O)CCCC2)cc1OC	712	1.6% (inactive)	-9.8% (inactive)	76.1	-52.3% (inactive)	104	-0.427 (inactive)	2.3e-05 (inactive)	0.00772 (inactive)	13.1% (inactive)	14.9% (inactive)
COC(=O)c1ccc(C(=O)OC)c(NC(=O)Nc2ccc3c(c2)OCO3)c1	279	-7.1% (inactive)	2.1% (inactive)	94.2	-15.8% (inactive)	95.1	-0.417 (inactive)	7.6e-06 (inactive)	0.00311 (inactive)	-24.9% (inactive)	-44.2% (inactive)
COc1ccc(CCNC(=O)c2cnn3ccccc23)c(OC)c1OC	779	-4.5% (inactive)	-37.7% (inactive)	108	-59.3% (inactive)	115	-0.558 (inactive)	-4.4e-06 (inactive)	0.00687 (inactive)	1.42% (inactive)	-10.8% (inactive)
C=CCn1c(Cc2cccs2)nnc1SCC(=O)Nc1ccc(OC)c(OC)c1	268	4% (inactive)	19.5% (inactive)	87.7	-26.5% (inactive)	134	-0.445 (inactive)	-1.9e-05 (inactive)	0.00229 (inactive)	13.5% (inactive)	26.6% (inactive)
Cc1sc2nc(SCc3nc4ccccc4[nH]3)n(Cc3ccco3)c(=O)c2c1C	585	-2.2% (inactive)	17.5% (inactive)	91.4	8.2% (inactive)	97.3	-0.59 (inactive)	-2e-05 (inactive)	0.00556 (inactive)	0.73% (inactive)	-54.9% (inactive)
CN(C(=O)c1ccc(S(=O)(=O)NC2CCCC2)cc1)C1CCCCC1	685	2% (inactive)	-3.6% (inactive)	103	-141% (inactive)	117	-0.455 (inactive)	1.5e-05 (inactive)	0.0047 (inactive)	-13.3% (inactive)	-0.726% (inactive)
C#CCSc1nnc(-c2ccccc2)c(=O)[nH]1	903	-8.2% (inactive)	0.6% (inactive)	127	-57.3% (inactive)	109	-0.505 (inactive)	-4.9e-05 (inactive)	0.00603 (inactive)	-0.0999% (inactive)	-4.88% (inactive)
O=C(CN1C(=O)c2ccccc2S1(=O)=O)Nc1ccc(S(=O)(=O)N2CCCCCC2)cc1	727	-2.6% (inactive)	-11.1% (inactive)	99.9	-91.2% (inactive)	107	-0.489 (inactive)	-5.4e-05 (inactive)	0.00568 (inactive)	4.06% (inactive)	19.5% (inactive)
CCOc1ccc2[nH]c(O)c(NC(C)=O)c2c1	645	-20.5% (inactive)	5.7% (inactive)	104	43.8% (inactive)	101	-0.361 (inactive)	-5.8e-05 (inactive)	0.00431 (inactive)	10.2% (inactive)	16.9% (inactive)
CCN1C(=O)/C(=C2\C=Cc3ccccc3N2CC)OC1=S	695	-8% (inactive)	0.5% (inactive)	8.3	16.6% (inactive)	107	-0.334 (inactive)	-4.6e-05 (inactive)	0.00379 (inactive)	4% (inactive)	-8.93% (inactive)
Cc1nnc(Nc2ccccn2)c2ccccc12	657	7.2% (inactive)	8.1% (inactive)	104	-61.4% (inactive)	109	-0.465 (inactive)	-4.2e-05 (inactive)	0.00477 (inactive)	8.64% (inactive)	13.2% (inactive)
Cc1onc(-c2ccccc2Cl)c1C(=O)Nc1cnn(Cc2ccccc2)c1	545	1.1% (inactive)	-4% (inactive)	121	15.1% (inactive)	120	-0.545 (inactive)	6.7e-06 (inactive)	0.00545 (inactive)	14.3% (inactive)	32.6% (inactive)
O=c1c2nnn(Cc3ccc(Cl)cc3)c2ncn1Cc1ccc(F)cc1	608	-7.9% (inactive)	-10.3% (inactive)	130	-19.2% (inactive)	111	-0.539 (inactive)	-6.1e-05 (inactive)	0.00552 (inactive)	13.6% (inactive)	20.6% (inactive)
O=C(Cc1c(F)cccc1Cl)Nc1ccncc1	285	4.3% (inactive)	1% (inactive)	104	-34.2% (inactive)	124	-0.334 (inactive)	2.5e-05 (inactive)	0.00621 (inactive)	12.9% (inactive)	11.9% (inactive)
